Assay results published in PubChem BioAssay.

These molecules were tested against Torsin-1A-interacting protein 2 (Homo sapiens) (UniProt Q8NFQ8) (assay: small molecules binding lysate-expressed LULL1 – cell lysate, human LULL1 lysate, 635/667 nm fluorescence, primary screen (AID 1092;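 also: probe is lysate of COS7 cells overexpressing human LULL1; score merges per-feature 667 nm fluorescence with signal-to-noise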)). Conditions: small-molecule microarray, hLULL1 lysate binding, 635 nm fluorescence; higher = more signal.
Sequence of Torsin-1A-interacting protein 2 (Homo sapiens) (Q8NFQ8 whole entry, looked up): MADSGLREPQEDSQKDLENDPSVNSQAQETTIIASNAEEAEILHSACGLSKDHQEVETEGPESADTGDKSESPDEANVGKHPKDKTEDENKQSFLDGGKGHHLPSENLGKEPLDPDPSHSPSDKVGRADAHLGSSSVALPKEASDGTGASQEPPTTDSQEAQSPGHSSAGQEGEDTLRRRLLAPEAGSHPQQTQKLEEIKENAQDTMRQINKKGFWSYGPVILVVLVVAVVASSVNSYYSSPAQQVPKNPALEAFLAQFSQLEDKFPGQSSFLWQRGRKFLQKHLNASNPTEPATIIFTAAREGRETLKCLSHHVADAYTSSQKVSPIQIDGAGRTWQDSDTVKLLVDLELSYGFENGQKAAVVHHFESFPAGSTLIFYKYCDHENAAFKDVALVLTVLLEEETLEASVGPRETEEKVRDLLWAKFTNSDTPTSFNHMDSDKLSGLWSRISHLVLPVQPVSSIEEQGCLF

Row | Structure (SMILES) | composite z-score
1 | COc1ccc(COC(=O)NN=C2C[C@@H](O)[C@@H](O)[C@@H]3[C@@H]4C(=O)N(C[C@@H]5CCCO5)C(=O)[C@@H]4CC[C@H]23)cc1 | 0.43
2 | CCOC(=O)[C@H](Cc1ccccc1)NC(=O)CCC1CC(OC(=O)NCCc2ccc(F)cc2)CC2(CCCC(COC(=O)NCCC(C)C)O2)O1 (stereo partly specified) | 2.32
3 | COC(=O)CC=C[C@@H](C)[C@@H](C=NOC[C@@H](O)[C@H]1O[C@@H]2OC(C)(C)O[C@@H]2[C@H]1O)OC | 0.31
4 | C[C@]12CCC3c4ccc(OCC5CO5)cc4CCC3C1CC[C@@H]2O (stereo partly specified) | 2.11
5 | CCOC(=O)CCN1C(=O)[C@H]2[C@H]3[C@H](O)[C@H](O)CC(=NO[C@@H]4O[C@H](CO)[C@@H](O)[C@H](O)[C@H]4O)[C@@H]3CC[C@H]2C1=O | 0.7
6 | CC(CCN1CCCCc2nc(C)c(C)cc21)=NO[C@H](C)c1cn([C@@H]2COC[C@H]2O)nn1 | 0.967
7 | COc1ccc(COC(=O)NN=C2C[C@@H](O)[C@@H](O)[C@@H]3[C@@H]4C(=O)N(c5cccc(Oc6ccccc6)c5)C(=O)[C@@H]4CC[C@H]23)cc1 | 0.717
8 | CC=CC1=C(CO)[C@H](O)[C@H]2O[C@H]2[C@@H]1O | 0.0048
9 | CC1(C)O[C@H]2OC([C@H](O)CON3C(=O)c4ccccc4C3=O)[C@H](O)[C@H]2O1 (stereo partly specified) | -0.061
10 | CCOC(=O)NN=C1C[C@@H](O)[C@@H](O)[C@@H]2[C@@H]3C(=O)N(CC)C(=O)[C@@H]3CC[C@H]12 | 0.458
11 | CC(=O)OC[C@H]1O[C@@H](ON=C(C)CCC(=O)OC[C@H]2O[C@H](C#Cc3ccccc3)C=C[C@@H]2Oc2ccc(C)cc2)[C@H](OC(C)=O)[C@@H](OC(C)=O)[C@@H]1OC(C)=O | 2.3
12 | Cc1cc2c(nc1C)CCCCN2CC(O)CN1CCCc2nc(-c3ccc(Br)cc3)ccc21 (stereo unspecified) | -0.0639
13 | CCOC(=O)CCN1C(=O)[C@H]2[C@H]3[C@H](O)[C@H](O)CC(=NOCC=C(C)CCC=C(C)C)[C@@H]3CC[C@H]2C1=O | 1.01
14 | CC(=O)OC[C@H]1O[C@@H](ON=C(C)CCN2CCCCc3nc(C)c(C)cc32)[C@H](OC(C)=O)[C@@H](OC(C)=O)[C@@H]1OC(C)=O | 1.07
15 | CC(=O)OC[C@H]1O[C@H](CCON=C(C)C)C=C[C@@H]1OC(C)=O | 0.24
16 | CCCNC(=O)OC[C@H]1O[C@H](CCON=C[C@@H](NS(=O)(=O)c2ccc(C)cc2)[C@H](C)C=CCC(=O)OC)C=C[C@@H]1Oc1ccc(OC)cc1 | -0.0006
17 | CCCC[C@H]1CN2[C@@H](CC[C@@H](C)[C@@H]2c2ccc(Br)cc2)C(=O)O1 | 1.28
18 | CCC1=NOC(CCC2CC(OC(=O)NCc3cccc4c3OCO4)CC3(CCCC(COC(=O)NCCc4ccc(Cl)cc4)O3)O2)C1 (stereo unspecified) | 1.59

Row | Structure (SMILES) | composite z-score
19 | COc1ccc(O[C@H]2C=C[C@@H](C#Cc3ccccc3)O[C@@H]2CO)cc1 | 1.88
20 | CC(C)CON=C1[C@H]2CCn3c(=O)n(C)c(=O)n3[C@H]2[C@H](O)[C@@H]2O[C@H]12 | -0.0761
21 | COC(=O)[C@@H]1CC[C@H](C)[C@@H](c2ccc(Br)cc2)N1C[C@@H](O)CN=[N+]=[N-] | 0.147
22 | COC(=O)[C@H](C)NC(=O)CCC1CC(OC(=O)NCCc2ccc(F)cc2)CC2(CCCC(COC(=O)NCc3ccccc3)O2)O1 (stereo partly specified) | 1.92
23 | O=C1C[C@H](c2ccccc2)[C@H](c2ccc(Br)cc2)O1 | -0.247
24 | COc1ccc(O[C@H]2C=C[C@@H](c3ccccc3)O[C@@H]2COC(=O)CCC(C)=NOC[C@@H](O)COCc2ccco2)cc1 | -1.82
25 | O=C1[C@H]2[C@H]3[C@H](O)[C@H](O)CC(=NOCc4ccccc4)[C@@H]3CC[C@H]2C(=O)N1c1cccc(Oc2ccccc2)c1 | 1.6
26 | O=C1[C@H]2[C@H]3[C@H](O)[C@H](O)CC(=NOC[C@@H](O)COCc4ccco4)[C@@H]3CC[C@H]2C(=O)N1Cc1ccc2c(c1)OCO2 | -0.689
27 | CCOC(=O)[C@H](CC(C)C)NC(=O)CCC1CC(OC(=O)NCc2ccc3c(c2)OCO3)CC2(CCCC(COC(=O)NCc3ccccc3)O2)O1 (stereo partly specified) | 1.83
28 | O=C1C2=CC[C@H]3C(=O)N(C4CCCCC4)C(=O)[C@H]3[C@H]2[C@H](O)[C@@H]2O[C@H]12 | 0.821
29 | C=CCOCC1CN2[C@@H](CC[C@@H](C)[C@@H]2c2ccc(Br)cc2)C(=O)O1 (stereo partly specified) | -0.581
30 | CCOC(=O)[C@H](Cc1ccccc1)NC(=O)CCC1CC(OC(=O)NCc2ccc3c(c2)OCO3)CC2(CCCC(COC(=O)NCCOc3ccccc3)O2)O1 (stereo partly specified) | 1.31
31 | CCN1C(=O)[C@H]2[C@H]3[C@H](O)[C@H](O)CC(=NO[C@@H](C)c4cc(-c5c(C)cc(C)cc5C)no4)[C@@H]3CC[C@H]2C1=O | 2
32 | O=C(NN=C1C[C@@H](O)[C@@H](O)[C@@H]2[C@@H]3C(=O)N(c4ccc(F)cc4F)C(=O)[C@@H]3CC[C@H]12)OCc1ccccc1 | 1.88
33 | CC#CCOCCC=C1c2ccccc2[C@@H](OC)[C@@H]1C | 0.127
34 | CC(CCC(=O)OC[C@H]1O[C@H](C#Cc2ccccc2)C=C[C@@H]1Oc1ccc(C)cc1)=NO[C@H](C)c1cn([C@@H]2COC[C@H]2O)nn1 | 0.042
35 | COC(=O)[C@@H]1CC[C@H](C)[C@@H](c2ccc(C)cc2)N1C(=O)c1ccc(C=NOC[C@H]2O[C@H](c3ccccc3)C=C[C@@H]2Oc2ccc(OC)cc2)cc1 | -0.703
36 | CC(=O)OC[C@H]1O[C@@H](ON=C2[C@H]3CCn4c(=O)n(-c5ccccc5)c(=O)n4[C@H]3[C@H](O)[C@@H]3O[C@H]23)[C@H](OC(C)=O)[C@@H](OC(C)=O)[C@@H]1OC(C)=O | 1.37
